Drawing on PubChem BioAssay (NCI), this text covers growth for 7 compounds.

The panel holds about 83,000 compounds, 20% with a hit somewhere; the sample as a whole holds those more often.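 For each line, cells grew in 96-well plates with the test compound present at a single concentration for 48 hours.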 A number with no mark means an inactive call. Activity calls are given as the source filed them. Rule for the calls: active = growth percent below 10; inactive = the rest.

Experiment in all cases: NCI-60 one-dose screen, 48 h (100 = growth as untreated, 0 = no growth, -100 = all killed)
In one assay the test system is NCI-H23 lung. As to conditions: 10 µM unless noted.
Another assay relates to NCI-H226 lung. The conditions noted are these: 10 µM unless noted.
The test system of another assay is NCI-H322M lung. As to conditions: 10 µM unless noted.
A further assay concerns HOP-62 NSCLC. The conditions noted are these: 10 µM unless noted.
A further assay deals with NCI-H460 lung. The conditions noted are these: 10 µM unless noted.
A further assay concerns HOP-92 NSCLC. The conditions noted are these: 10 µM unless noted.
In another assay the test system is NCI-H522 lung. The conditions noted are these: 10 µM unless noted.
The next assay deals with A549/ATCC NSCLC. As to conditions: 10 µM unless noted.
Another assay relates to 786-0 renal. As to conditions: 10 µM unless noted.
A further assay has as its system COLO 205 colon. As to conditions: 10 µM unless noted.
The subject of a further assay is DU-145 prostate. The conditions noted are these: 10 µM unless noted.
The test system of another assay is K-562 leukemia. As to conditions: 10 µM unless noted.
The next assay concerns MALME-3M melanoma. As to conditions: 10 µM unless noted.
The test system of another assay is MDA-MB-231 breast. The conditions noted are these: 10 µM unless noted.
In another assay the test system is RXF 393 renal. As to conditions: 10 µM unless noted.
The test system of a further assay is SF-268 CNS. As to conditions: 10 µM unless noted.
The next assay relates to SF-295 CNS. As to conditions: 10 µM unless noted.
In a further assay the test system is SF-539 CNS. The conditions noted are these: 10 µM unless noted.
The next assay concerns UACC-257 melanoma. The conditions noted are these: 10 µM.
The test system of the next assay is M14 melanoma. As to conditions: 10 µM unless noted.

As for `C=CCn1c(C)nc2ccc(Nc3nc(Nc4ccc(F)cc4)nc4ccccc34)cc21`, the growth with NCI-H23 lung is 56%; in the assay with NCI-H226 lung, 85.4%; in the assay with NCI-H322M lung, 85.5%; with HOP-62 NSCLC, 75.9%; with NCI-H460 lung, 63.4%; in the assay with HOP-92 NSCLC, -0.386% (active). Besides, the growth was 57.9% in the assay with NCI-H522 lung; 52.1% with A549/ATCC NSCLC; 76.7% with 786-0 renal; 43.7% in the assay with COLO 205 colon; 74.1% with DU-145 prostate; 21% in the assay on K-562 leukemia. In addition, the growth in the assay on MALME-3M melanoma is 74.5%; with MDA-MB-231 breast, 73.8%; in the assay with RXF 393 renal, 66.6%; with SF-268 CNS it was 66%; with SF-295 CNS, 31.4%; in the assay on SF-539 CNS it was 73%. Besides, the growth with UACC-257 melanoma was 92.6%; in the assay on M14 melanoma it was 45.2%.
As for `Cc1cc(N/C=c2\sc3ncnn3c2=O)no1`, the growth is 91.6% in the assay on NCI-H23 lung; 108% in the assay on NCI-H226 lung; 81.5% with NCI-H322M lung; 103% in the assay on HOP-62 NSCLC; 105% in the assay with NCI-H460 lung; 92.2% in the assay with HOP-92 NSCLC. The growth in the assay with NCI-H522 lung is 90.8%; in the assay on A549/ATCC NSCLC, 107%; with 786-0 renal, 100%; in the assay with COLO 205 colon it was 112%; with DU-145 prostate it was 93.7%; with K-562 leukemia, 98.5%. In addition, the growth with MALME-3M melanoma is 87.3%; in the assay with MDA-MB-231 breast it was 102%; in the assay on RXF 393 renal, 113%; with SF-268 CNS it was 90.1%; with SF-295 CNS, 99%; in the assay on SF-539 CNS, 107%. Also, the growth is 105% in the assay on UACC-257 melanoma and 92.8% with M14 melanoma.
Take `COc1cc(/C=C2\CCCC3=C2NC(C)=NC3c2cc(OC)c(OC)c(OC)c2)cc(OC)c1OC` (stereo not given): the growth with NCI-H23 lung is 33.9%; in the assay with NCI-H226 lung, 37.7%; in the assay on NCI-H322M lung it was 41.1%; in the assay on HOP-62 NSCLC, 22%; with NCI-H460 lung it was -28% (active); in the assay on HOP-92 NSCLC, 70.7%. Besides, the growth in the assay with NCI-H522 lung is 51.8%; in the assay on A549/ATCC NSCLC, 16.2%; with 786-0 renal, 18%; with COLO 205 colon it was 19.2%; in the assay on DU-145 prostate, 4.92% (active); with K-562 leukemia, 11.1%. In addition, the growth with MALME-3M melanoma is 30.2%; with MDA-MB-231 breast, 13%; in the assay with RXF 393 renal it was 22.7%; with SF-268 CNS, 21.2%; in the assay with SF-295 CNS, -25% (active); in the assay with SF-539 CNS, 13.5%. For the same compound, the values for the growth in the assay on UACC-257 melanoma and with M14 melanoma were 43.8% and -42% (active), respectively.
For the compound `O=S(=O)(NCCCNc1nccc(-c2c(-c3ccccc3)nc3sccn23)n1)c1ccc(F)cc1`, the growth was 38% with NCI-H23 lung; 24.2% in the assay on NCI-H226 lung; 68.3% with NCI-H322M lung; 89% in the assay on HOP-62 NSCLC; 47.9% with NCI-H460 lung; 86.9% in the assay with HOP-92 NSCLC. The growth is 38.4% in the assay with NCI-H522 lung; 43.6% in the assay with A549/ATCC NSCLC; 44.8% in the assay with 786-0 renal; 17.9% with COLO 205 colon; 44.8% in the assay with DU-145 prostate; 26.4% with K-562 leukemia. Moreover, the growth in the assay on MALME-3M melanoma was 67.9%; in the assay with MDA-MB-231 breast it was 58.4%; in the assay with RXF 393 renal, 47.2%; in the assay on SF-268 CNS, 51%; in the assay on SF-295 CNS, 29.8%; in the assay on SF-539 CNS it was 82%. The growth in the assay with UACC-257 melanoma is 71.3%; with M14 melanoma it was 35%.
For the compound `COc1ccc(C2=CC(c3ccc(Oc4ccnc5cc(Cl)ccc45)c(OC)c3)c3c(nc(OC)[nH]c3=O)N2)cc1` (stereo not given), the growth with NCI-H23 lung was 83.4%; in the assay on NCI-H226 lung, 88.9%; in the assay with NCI-H322M lung, 72.9%; with HOP-62 NSCLC it was 81.8%; in the assay with NCI-H460 lung it was 63.5%; in the assay on HOP-92 NSCLC, 49.3%. The growth in the assay on NCI-H522 lung is 75.7%; in the assay with A549/ATCC NSCLC, 65.5%; in the assay on 786-0 renal, 80.3%; in the assay on COLO 205 colon, 102%; in the assay on DU-145 prostate it was 75.6%; in the assay on K-562 leukemia, 28%. In addition, the growth with MALME-3M melanoma is 78.5%; with MDA-MB-231 breast it was 75.2%; in the assay with RXF 393 renal, 78%; with SF-268 CNS, 61.6%; in the assay on SF-295 CNS, 96.5%; in the assay on SF-539 CNS, 105%. Also, the growth with UACC-257 melanoma was 87.5%; with M14 melanoma it was 82.8%.
As for `O=C(CCCn1c2c(sc3ccccc32)c(=O)n2nnc(-c3ccccc3)c12)NCCc1cnc[nH]1`, the growth is 23.4% in the assay with NCI-H23 lung; 98.5% with NCI-H226 lung; -34.1% (active) in the assay on NCI-H322M lung; -7.01% (active) in the assay on HOP-62 NSCLC; -93.2% (active) in the assay with NCI-H460 lung; -75.7% (active) in the assay on HOP-92 NSCLC. In addition, the growth with NCI-H522 lung was -95.8% (active); in the assay with A549/ATCC NSCLC, -75.3% (active); in the assay on 786-0 renal, -85.2% (active); in the assay with COLO 205 colon it was -3.8% (active); in the assay with DU-145 prostate, -100% (active); in the assay on K-562 leukemia, 78.7%. Moreover, the growth is -76.1% (active) with MALME-3M melanoma; -47.2% (active) with MDA-MB-231 breast; -66.9% (active) with RXF 393 renal; -48.9% (active) in the assay on SF-268 CNS; -42.6% (active) with SF-295 CNS; -97.3% (active) in the assay on SF-539 CNS. The growth in the assay with UACC-257 melanoma was -7.05% (active); with M14 melanoma, -80.6% (active).
As to `O=c1c2cccc3c(Nc4ccc(F)cc4)ccc(c32)c2nc3ccccc3n12`, the growth in the assay on NCI-H23 lung is 83.8%; in the assay on NCI-H226 lung, 92.7%; with NCI-H322M lung, 67.8%; in the assay with HOP-62 NSCLC, 87.5%; in the assay with NCI-H460 lung, 77.9%; with HOP-92 NSCLC it was 53.2%. The growth is 82% in the assay with NCI-H522 lung; 96.1% in the assay on A549/ATCC NSCLC; 97.5% in the assay on 786-0 renal; 84.5% in the assay on COLO 205 colon; 95.5% in the assay on DU-145 prostate; 89.5% with K-562 leukemia. Moreover, the growth with MALME-3M melanoma is 94.1%; in the assay on MDA-MB-231 breast it was 70.9%; with RXF 393 renal, 98%; in the assay on SF-268 CNS it was 95.3%; in the assay on SF-295 CNS, 109%; with SF-539 CNS, 83.8%. Also, the values for the growth with UACC-257 melanoma and with M14 melanoma were 86.2% and 96.7%, respectively.
